Screening data deposited in PubChem by Sanford-Burnham Center for Chemical Genomics.
CYP2C19 inh: inhibitors of human CYP2C19. 96,000 tested, 21% active. inhibition, % at 5 µM. AID 778. CYP2C19 Supersomes, luciferin-H EGE luminescence, 30 min. P33261;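 active means CYP2C19 inhibition above a set limit at 5 µM in the primary screen, cut at about 50% in these data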;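 further: plate controls were negative control wells for no effect and 2.5 mM tranylcypromine positive control for full effect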
Target sequence (P33261 whole entry, looked up): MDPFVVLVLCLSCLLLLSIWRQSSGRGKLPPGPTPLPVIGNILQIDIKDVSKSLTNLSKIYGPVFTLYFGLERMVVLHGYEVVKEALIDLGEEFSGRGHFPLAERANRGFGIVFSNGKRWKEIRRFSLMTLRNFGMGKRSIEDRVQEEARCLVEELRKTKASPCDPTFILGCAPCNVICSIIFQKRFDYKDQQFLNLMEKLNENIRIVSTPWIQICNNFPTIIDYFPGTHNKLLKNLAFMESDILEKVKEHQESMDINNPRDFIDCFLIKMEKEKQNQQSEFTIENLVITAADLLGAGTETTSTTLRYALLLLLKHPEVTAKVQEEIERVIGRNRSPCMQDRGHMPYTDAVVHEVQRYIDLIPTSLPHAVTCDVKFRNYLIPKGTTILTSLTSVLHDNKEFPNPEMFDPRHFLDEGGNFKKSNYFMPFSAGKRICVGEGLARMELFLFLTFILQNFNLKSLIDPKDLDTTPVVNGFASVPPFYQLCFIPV
CYP2C9 act: CYP2C9 (human) activation; recombinant CYP2C9, luciferin-H conversion, luminescence; stronger effect = higher value; factor 1 = untreated enzyme, 0 = blocked; activation factor at 5 µM; AID 1024; 96,000 tested, 1.4% active;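 active means activation factor of 2 or more for CYP2C9 at a 5 µM dose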;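 further: 0 = sulfaphenazole-blocked wells and 1 = vehicle-only wells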
PLAP act: activators of human placental alkaline phosphatase; P05187; 96,000 tested, 1.2% active; activation fold at 20 µM; purified PLAP enzyme, luminescent substrate read-out; stronger effect = higher value; AID 696; in the data active means activation fold above about 2
CYP2C19 act: increases human CYP2C19 enzyme activity | P33261 | recombinant CYP2C19, luciferin-H EGE luminescence; stronger effect = higher value; 0 = fully inhibited enzyme, 1 = untreated enzyme | activation factor at 5 µM | 96,000 tested, under 10 active;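 active means activation factor of at least 2 at 5 µM in the primary screen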;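 further: 0 = wells with 2.5 mM tranylcypromine and 1 = vehicle-only wells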
CYP2C9 inhib: human CYP2C9 inhibition; P11712; CYP2C9 Supersomes, luciferin-H conversion, luminescence; inhibition, % at 5 µM; 96,000 tested, 20% active;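 active means blocking of liver enzyme CYP2C9 beyond about 50% at 5 µM, limit read from the data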
Active calls of the source: *. Hits are enriched below; roughly 31% of the tested compounds scored in any of these assays.

SMILES | CYP2C19 inh | CYP2C9 act | PLAP act | CYP2C19 act | CYP2C9 inhib
O=C(O)CCNS(=O)(=O)c1ccc(Oc2ccccc2)cc1 | 0 | 0.9 | 1 | 1 | 12
CC(C)n1c(SC2CCOC2=O)nc2ccccc21 (centres undefined) | 6 | 1.9 | 0.8 | 0.9 | -89
O=C(CN1C(=O)CC(c2ccco2)Sc2ccccc21)NCc1ccc2c(c1)OCO2 (centres undefined) | 94* | 0.1 | 1.5 | 0.1 | 86*
O=Cc1c(N2CCCCCC2)nc2ccccn2c1=O | 48 | 1 | 1 | 0.5 | 1
CC(=O)Nc1cc(C(=O)N2CCCC2)ccc1Sc1ccc(Cl)cc1 | 29 | 0.9 | 1.1 | 0.7 | 9
CCOC(=O)C1=C(C)OC(N)=C(C(=O)OCC)C1c1ccncc1 (centres undefined) | 93* | 0 | 1.2 | 0.1 | 99*
O=C(CSCc1ccccc1)N1CCN(c2cccc(C(F)(F)F)c2)CC1 | 86* | 0.1 | 1.6 | 0.1 | 93*
c1ccc(CSc2nnnn2-c2cccc3ccccc23)nc1 | 44 | 2.3* | 0.7 | 0.6 | -135
Cc1cc(C)n2nc(S(=O)(=O)N(CC(C)C)CC(C)C)nc2n1 | 25 | 0.7 | 0.9 | 0.7 | 29
Cc1cccc(-c2nc(CS(=O)CC(=O)N3CCCCC3)c(C)o2)c1 (centres undefined) | 23 | 0.3 | 1.4 | 0.8 | 70*
CCCOC(=O)c1ccc(NC(=O)CSC2=Nc3ccccc3C3CC=NN23)cc1 (centres undefined) | 52* | 0.2 | 1.5 | 0.5 | 80*
COc1ccc(NC(=O)c2ccco2)c(NC(=O)Cc2cccs2)c1 | 40 | 0.6 | 0.7 | 0.6 | 41
CCOC(=O)N1CCC(N2CC34C=CC(O3)C(C(=O)Nc3ccc(OCC)cc3)C4C2=O)CC1 (centres undefined) | -8 | 0.9 | 1.4 | 1.1 | 15
COc1cccc(C(CC(=O)NCC2CCCO2)NS(=O)(=O)c2ccc(C)cc2)c1OC (centres undefined) | 24 | 0.8 | 1.1 | 0.8 | 23
Cc1ccc(-n2nnnc2-c2cnc3cc4c(cc3c2C)OCO4)cc1 | 19 | 0.8 | 1 | 0.8 | 22
CCOC(=O)c1ccc2c(c1)nc(SCc1cn3ccsc3n1)n2CC | 28 | 0.5 | 1.3 | 0.7 | 52*
CCc1cccc(C)c1NC(=O)CN1C(=O)c2ccccc2S1(=O)=O | 77* | 0.6 | 1.2 | 0.2 | 37
CCOc1ccc(C(=O)Nc2nnn(CC)n2)cc1 | 17 | 0.9 | 1 | 0.8 | 14
COC(=O)c1ccc(C)c(NC(=O)CN(c2ccc3c(c2)OCO3)S(C)(=O)=O)c1 | 70* | 0.3 | 1 | 0.3 | 69*
CC(=O)Nc1ccc(S(=O)(=O)N2CCN(C)CC2)cc1 | 6 | 1.1 | 1 | 0.9 | -12
COc1ccc(CNC(=O)CN(C(=O)c2cc3sccc3n2C)C2CCCC2)cc1 | 6 | 0.8 | 1 | 0.9 | 15
O=C(Nc1ccc2nc(-c3ccccc3)[nH]c2c1)c1ccco1 | 61* | 0.4 | 0.9 | 0.4 | 58*
CCOc1ccccc1NC=C1C(=O)OC(C)(C)OC1=O | 17 | 2* | 1.1 | 0.8 | -97
COc1ccc(C)cc1NC(=O)c1nnn(CCc2ccccc2)c1N | 8 | 1.2 | 0.8 | 0.9 | -23
Cc1cc(NC(=O)CCC(=O)N(c2ccc(F)cc2)C(C(=O)NC2CCCC2)c2ccncc2)no1 (centres undefined) | 48 | 0.7 | 1.3 | 0.5 | 30
SMILES | CYP2C19 inh | CYP2C9 act | PLAP act | CYP2C19 act | CYP2C9 inhib
CC(C)OC(=O)C1=C2SCC(=O)N2C(N)=C(C#N)C1 | 76* | 0.9 | 0.9 | 0.2 | 6
Cc1ccc(Sc2ccc(C(=O)NC(C)C)cc2[N+](=O)[O-])cc1 | -2 | 0.6 | 1 | 1 | 39
CCN1C(=O)c2cccc3c(S(=O)(=O)Nc4ccncc4)ccc1c23 | 6 | 0.3 | 1 | 0.9 | 66*
CCSc1nnc(NC(=O)COc2ccccc2)s1 | 53* | 0.2 | 1.1 | 0.5 | 76*
CCN(C(=O)COc1ccccc1)c1nnc(-c2cccnc2)s1 | 20 | 0.7 | 1.1 | 0.8 | 32
COc1ccc(S(=O)(=O)Nc2ccc(F)cc2)cc1N(C)S(=O)(=O)c1ccc(Cl)cc1 | 52* | 0.3 | 1.3 | 0.5 | 67*
Cc1nc2ccccc2c(=O)n1NCc1cc(Br)cs1 | 42 | 0.8 | 0.9 | 0.6 | 19
CCOC(=O)c1c(C)oc2c1c1c(c3ccccc32)OCN(Cc2ccccn2)C1 | 33 | 0.5 | 1.3 | 0.7 | 54*
CCOc1c(Br)ccc2c1sc1nc[nH]c(=O)c12 | 98* | 1.1 | 1.5 | 0 | -6
COc1ccc(C(=O)Nc2ccc(Cl)cc2C(=O)N2CCCC(C)C2)cc1 (centres undefined) | 33 | 0.8 | 1 | 0.7 | 23
COc1ccc(C2SCC(=O)N2c2c(C)n(C)n(-c3ccccc3)c2=O)cc1 (centres undefined) | 44 | 0.6 | 1.3 | 0.6 | 40
COc1ccc(/C=C2/SC(=O)N(NS(=O)(=O)c3ccccc3)C2=S)cc1OC | -6 | 0.3 | 1.6 | 1.1 | 70*
CCOc1cc(NS(=O)(=O)c2ccccc2)c(OCC)cc1NC(=O)c1ccco1 | 3 | 0.7 | 1.1 | 1 | 25
COCCOC(=O)c1c(C)oc2ccc(NS(=O)(=O)c3ccccc3)cc12 | 63* | 0.3 | 1.2 | 0.4 | 65*
COc1cccc(C(CC(=O)NCc2ccco2)NS(=O)(=O)c2ccc(C)cc2)c1OC (centres undefined) | 81* | 0.7 | 1.4 | 0.2 | 35
O=C(Cn1c(SCC(=O)NC2CCCC2)nnc1-c1ccncc1)Nc1ccc2c(c1)OCO2 | 91* | 0.1 | 1.1 | 0.1 | 91*
Cc1nn(CC(=O)O)c2ccccc12 | -15 | 0.8 | 0.9 | 1.2 | 23
COc1nc(N)c(S(=O)(=O)c2ccc(C)cc2)cc1C#N | 53* | 0.5 | 0.7 | 0.5 | 53*
Nc1nonc1-c1nc2ccccc2n1CC(=O)NC1CCCC1 | 52* | 0.7 | 1 | 0.5 | 33
CN(CC(=O)NCCCN1CCOCC1)S(=O)(=O)c1ccc(Br)cc1 | -12 | 1.1 | 1.4 | 1.1 | -6
Cc1oc(-c2ccccc2Cl)nc1CS(=O)CC(=O)NCc1cccs1 (centres undefined) | 71* | 0.3 | 1.5 | 0.3 | 69*
C=CCOc1c(Cl)cc(CNc2ccc(N(C)C)cc2)cc1OC | 96* | 0.3 | 1.1 | 0 | 72*
CC(=O)N1N=C(c2ccc(C)cc2)OC1c1ccc(C(C)C)cc1 (centres undefined) | 23 | 0.9 | 1.1 | 0.8 | 10
Cc1nc2ncnn2c(C)c1CCC(=O)NCCc1ccccc1 | 2 | 1.6 | 1.2 | 1 | -55
COc1ccc(N(CC(O)CN2CCCCC2)S(=O)(=O)c2ccc(C)cc2)cc1 (centres undefined) | -5 | 0.9 | 1.4 | 1.1 | 10
COc1cccc(CNC(=O)C2CCCN(c3nc4ccccc4o3)C2)c1 (centres undefined) | 28 | 0.7 | 1.1 | 0.7 | 27
